# Measured values published in paper PMC5540273 (PLoS ONE, 2017).
# What was measured:
# Conditions in all cases: concentration: 1 μM, replicates: in singlicate; n = 1
# [1] = system: PAK2
# [2] = system: PAK3
# [3] = system: PAK4
# [4] = system: PAK6
# [5] = system: PAK7
# [6] = system: T1, PCTK1
# T1 construct: gene CDK16
# [7] = system: T2, PCTK2
# T2 construct: gene CDK17
# [8] = system: T3, PCTK3
# T3 construct: gene CDK18
# [9] = system: PDGFRA
# [10] = system: PDGFRB
# 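Note: KINOMEscan kinase panel screen.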
SMILES,%Inh [1] [%],%Inh [2] [%],%Inh [3] [%],%Inh [4] [%],%Inh [5] [%],%Inh [6] [%],%Inh [7] [%],%Inh [8] [%],%Inh [9] [%],%Inh [10] [%]
Cc1cc(Nc2nc(-c3cccc(C)n3)nc3ccccc23)ccn1 [GW872411],15,0,0,0,17,0,0,0,0,0
COc1cc(Nc2nccc(N3CCC(NC(=O)C(C)c4ccc(Cl)cc4)C3)n2)cc(OC)c1OC (stereo not drawn) [GSK1379757],11,22,0,0,0,0,0,0,0,14
Cc1nc(N(C)[C@H]2CN(C(=O)CC#N)CC[C@H]2C)c2cc[nH]c2n1,0,0,0,2,15,0,0,0,0,0
Nc1nc(-c2ccccc2F)c(-c2ccnc3ccccc23)s1 [GW560459],18,14,0,0,0,9,0,13,0,6
OCCCNc1nccc(-c2c(-c3cccc(C(F)(F)F)c3)nn3cc(C(F)(F)F)ccc23)n1 [GW630813],0,3,0,0,12,11,0,19,0,6
Nc1n[nH]c2ncc(-c3ccccc3)cc12 [SB-517081],17,0,0,0,0,3,0,31,51,97.3
COc1cc2ncn(-c3cc(OCc4ccncc4)c(C(N)=O)s3)c2cc1OC [GSK336313],3,0,0,4,0,9,0,18,0,27
Cc1cccc(-c2nc(Nc3ccc4c(cnn4C)c3)c3ccccc3n2)n1 [GW876731],33,0,17,14,0,0,0,11,9,1
C[C@@H]1CC[C@H](C(=O)NC2CCCCC2)CN1c1cc(-c2ccc3c(N)n[nH]c3c2)nc(N)n1 [GSK2291363],17,0,0,3,17,2,10,32,0,34
CC(C)(C)c1ccc(C(=O)Nc2cn3cc(-c4ccccc4)ccc3n2)cc1,0,8,1,0,6,0,0,0,41,93
Cc1nn2c(=O)cc(N3CCOCC3)nc2n1Cc1cccc(Cl)c1Cl [GSK2342769],2,0,0,0,0,4,0,15,0,16
COC(=O)c1c(-c2ccccc2)c2cc(Br)ccc2c(=O)n1Cc1ccc(S(C)(=O)=O)cc1,17,26,6,35,2,23,5,0,8,73
COc1cc2ncn(-c3cc(OCc4ccc(S(C)(=O)=O)cc4)c(C(N)=O)s3)c2cc1OC [GW869979],0,0,0,0,0,19,0,26,30,11
O=C(Nc1n[nH]c2nc(-c3ccccc3)c(Cl)cc12)C1CC1 [SB-734909],0,23,0,0,7,0,0,30,46,97
CCC(=O)c1c(-c2ccccc2)c2cc(Cl)ccc2c(=O)n1Cc1cc(S(C)(=O)=O)n(CC(N)=O)n1,5,0,5,1,0,0,0,13,0,10
CCS(=O)(=O)c1ccc(OC)c(Nc2ncc(-c3ccc(F)cc3)o2)c1.Cl [GW591947],13,0,0,0,14,4,0,16,0,24
COc1ccc(-c2coc3ccc(-c4nnc(SCc5cccc(C#N)c5)o4)cc23)cc1,34,0,14,19,15,0,0,2,20,10
CCc1ccc(-c2ccc3c(c2)-c2nn(C)cc2S(=O)(=O)N3C)cc1,11,0,0,9,0,0,0,0,0,0
